These results are taken from ChEMBL document CHEMBL2218924, “A broad activity screen in support of a chemogenomic map for kinase signalling research and drug discovery” (Biochem J, 2013).

Test [1] deals with T1, Serine/threonine-protein kinase TBK1 (Homo sapiens) (UniProt Q9UHD2).
T1 sequence (whole entry): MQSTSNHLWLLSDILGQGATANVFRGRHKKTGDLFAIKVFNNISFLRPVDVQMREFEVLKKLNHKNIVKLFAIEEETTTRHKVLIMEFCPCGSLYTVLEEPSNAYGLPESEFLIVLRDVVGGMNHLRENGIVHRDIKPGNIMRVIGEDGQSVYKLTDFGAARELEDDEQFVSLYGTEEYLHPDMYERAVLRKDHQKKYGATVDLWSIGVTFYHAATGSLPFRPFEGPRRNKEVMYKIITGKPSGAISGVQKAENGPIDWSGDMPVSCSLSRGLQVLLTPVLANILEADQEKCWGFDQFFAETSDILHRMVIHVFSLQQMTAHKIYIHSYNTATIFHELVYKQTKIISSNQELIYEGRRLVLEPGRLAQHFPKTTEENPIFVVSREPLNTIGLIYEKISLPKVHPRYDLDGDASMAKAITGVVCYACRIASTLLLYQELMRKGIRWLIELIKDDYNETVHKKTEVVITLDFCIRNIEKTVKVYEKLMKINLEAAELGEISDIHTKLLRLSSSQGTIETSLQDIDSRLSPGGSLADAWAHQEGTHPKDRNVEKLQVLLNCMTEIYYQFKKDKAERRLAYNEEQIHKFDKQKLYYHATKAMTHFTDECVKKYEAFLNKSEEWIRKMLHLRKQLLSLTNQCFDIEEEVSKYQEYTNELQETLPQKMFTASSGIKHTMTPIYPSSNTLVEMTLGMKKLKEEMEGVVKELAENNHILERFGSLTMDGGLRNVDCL
As to conditions: at 10 µM.

The target in test [2] is T2, TGF-beta receptor type-1 (Homo sapiens) (UniProt P36897).
T2 sequence (whole entry): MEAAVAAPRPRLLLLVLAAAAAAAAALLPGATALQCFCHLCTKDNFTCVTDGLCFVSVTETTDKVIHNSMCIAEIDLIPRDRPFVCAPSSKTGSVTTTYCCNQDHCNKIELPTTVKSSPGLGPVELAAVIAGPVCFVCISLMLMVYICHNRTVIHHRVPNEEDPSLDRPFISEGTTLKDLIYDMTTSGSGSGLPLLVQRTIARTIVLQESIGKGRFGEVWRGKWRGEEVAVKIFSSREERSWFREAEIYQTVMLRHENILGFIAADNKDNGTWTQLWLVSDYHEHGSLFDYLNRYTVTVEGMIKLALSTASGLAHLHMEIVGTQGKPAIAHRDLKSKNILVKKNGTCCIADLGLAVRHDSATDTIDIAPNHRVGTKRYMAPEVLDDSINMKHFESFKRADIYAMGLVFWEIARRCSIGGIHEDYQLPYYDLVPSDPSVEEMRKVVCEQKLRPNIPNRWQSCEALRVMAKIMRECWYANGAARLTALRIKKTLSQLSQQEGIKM
As to conditions: at 1 µM.

Test [3] concerns the target T2, TGF-beta receptor type-1 (Homo sapiens). The note with it: at 10 µM.
In test [4] the target is Insulin-like growth factor 1 receptor (Homo sapiens) (UniProt P08069). The note with it: at 1 µM.
Test [5] has the same target. The note with it: at 10 µM.
Test [6] has as its target T3, Inhibitor of nuclear factor kappa-B kinase subunit alpha (Homo sapiens) (UniProt O15111).
T3 sequence (whole entry): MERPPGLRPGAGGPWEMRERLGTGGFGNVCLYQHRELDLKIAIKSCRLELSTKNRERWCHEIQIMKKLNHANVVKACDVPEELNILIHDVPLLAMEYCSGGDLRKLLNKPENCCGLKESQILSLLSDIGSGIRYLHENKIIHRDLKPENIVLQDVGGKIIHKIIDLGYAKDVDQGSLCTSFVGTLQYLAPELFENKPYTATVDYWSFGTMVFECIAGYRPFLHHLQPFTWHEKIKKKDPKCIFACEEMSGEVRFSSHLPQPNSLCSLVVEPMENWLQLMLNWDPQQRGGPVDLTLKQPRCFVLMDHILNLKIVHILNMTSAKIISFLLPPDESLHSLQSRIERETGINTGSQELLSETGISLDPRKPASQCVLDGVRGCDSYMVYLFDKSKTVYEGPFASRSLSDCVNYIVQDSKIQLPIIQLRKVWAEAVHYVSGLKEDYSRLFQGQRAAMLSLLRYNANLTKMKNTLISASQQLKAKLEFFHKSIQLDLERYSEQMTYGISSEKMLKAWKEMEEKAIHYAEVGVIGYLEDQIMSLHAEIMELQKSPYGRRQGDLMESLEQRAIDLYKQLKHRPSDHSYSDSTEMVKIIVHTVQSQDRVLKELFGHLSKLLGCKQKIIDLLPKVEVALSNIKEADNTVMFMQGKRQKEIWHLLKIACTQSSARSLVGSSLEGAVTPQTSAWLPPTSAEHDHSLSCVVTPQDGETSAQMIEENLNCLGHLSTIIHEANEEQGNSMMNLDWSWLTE
The note with it: at 1 µM.

Test [7] deals with T3, Inhibitor of nuclear factor kappa-B kinase subunit alpha (Homo sapiens). The note with it: at 10 µM.
For test [8], the target named is T4, Inhibitor of nuclear factor kappa-B kinase subunit beta (Homo sapiens) (UniProt O14920).
T4 sequence (whole entry): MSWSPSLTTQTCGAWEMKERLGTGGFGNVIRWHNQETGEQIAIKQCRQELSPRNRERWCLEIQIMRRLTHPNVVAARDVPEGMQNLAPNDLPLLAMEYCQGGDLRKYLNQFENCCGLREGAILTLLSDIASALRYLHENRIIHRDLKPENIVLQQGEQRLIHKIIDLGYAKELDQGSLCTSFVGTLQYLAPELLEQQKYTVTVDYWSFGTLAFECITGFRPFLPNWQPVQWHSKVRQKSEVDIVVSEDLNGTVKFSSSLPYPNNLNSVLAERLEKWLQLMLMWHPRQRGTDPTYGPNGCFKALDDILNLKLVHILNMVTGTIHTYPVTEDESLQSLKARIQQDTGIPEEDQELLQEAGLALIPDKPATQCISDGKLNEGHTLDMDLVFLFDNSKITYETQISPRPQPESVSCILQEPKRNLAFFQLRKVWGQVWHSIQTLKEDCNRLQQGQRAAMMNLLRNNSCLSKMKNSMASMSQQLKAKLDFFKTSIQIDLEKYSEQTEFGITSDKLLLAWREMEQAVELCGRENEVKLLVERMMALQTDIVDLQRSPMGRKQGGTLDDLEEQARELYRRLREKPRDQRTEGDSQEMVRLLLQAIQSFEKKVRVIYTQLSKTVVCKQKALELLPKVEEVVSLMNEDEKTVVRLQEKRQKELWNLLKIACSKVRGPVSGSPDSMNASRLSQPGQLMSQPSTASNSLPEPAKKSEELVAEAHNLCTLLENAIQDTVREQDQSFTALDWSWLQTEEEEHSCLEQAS
The note with it: at 1 µM.

Test [9] addresses T4, Inhibitor of nuclear factor kappa-B kinase subunit beta (Homo sapiens). As to conditions: at 10 µM.
Test [10] has as its target Insulin receptor (Homo sapiens) (UniProt P06213). As to conditions: at 1 µM.

Chain of Insulin-like growth factor 1 receptor (Homo sapiens) (P08069 31-736 limits assumed): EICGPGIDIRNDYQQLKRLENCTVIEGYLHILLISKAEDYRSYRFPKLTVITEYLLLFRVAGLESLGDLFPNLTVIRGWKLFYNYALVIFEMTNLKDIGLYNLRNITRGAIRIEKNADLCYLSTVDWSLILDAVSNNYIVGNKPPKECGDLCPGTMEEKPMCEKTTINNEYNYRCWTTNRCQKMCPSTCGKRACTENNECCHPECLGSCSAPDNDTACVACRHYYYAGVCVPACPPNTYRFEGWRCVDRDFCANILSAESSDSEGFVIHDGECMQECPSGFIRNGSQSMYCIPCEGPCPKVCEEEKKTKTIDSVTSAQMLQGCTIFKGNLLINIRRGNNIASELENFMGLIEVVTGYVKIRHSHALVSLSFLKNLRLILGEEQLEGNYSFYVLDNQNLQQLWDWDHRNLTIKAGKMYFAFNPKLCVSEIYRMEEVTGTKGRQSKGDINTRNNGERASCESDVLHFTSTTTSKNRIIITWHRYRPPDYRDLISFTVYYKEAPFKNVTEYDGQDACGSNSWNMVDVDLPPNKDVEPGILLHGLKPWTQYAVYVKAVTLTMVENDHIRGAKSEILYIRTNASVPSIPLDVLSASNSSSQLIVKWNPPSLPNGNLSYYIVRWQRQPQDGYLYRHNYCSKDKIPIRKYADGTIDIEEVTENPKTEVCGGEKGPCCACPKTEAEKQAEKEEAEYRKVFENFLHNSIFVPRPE
Chain of Insulin-like growth factor 1 receptor (Homo sapiens) (P08069 741-1367 limits assumed): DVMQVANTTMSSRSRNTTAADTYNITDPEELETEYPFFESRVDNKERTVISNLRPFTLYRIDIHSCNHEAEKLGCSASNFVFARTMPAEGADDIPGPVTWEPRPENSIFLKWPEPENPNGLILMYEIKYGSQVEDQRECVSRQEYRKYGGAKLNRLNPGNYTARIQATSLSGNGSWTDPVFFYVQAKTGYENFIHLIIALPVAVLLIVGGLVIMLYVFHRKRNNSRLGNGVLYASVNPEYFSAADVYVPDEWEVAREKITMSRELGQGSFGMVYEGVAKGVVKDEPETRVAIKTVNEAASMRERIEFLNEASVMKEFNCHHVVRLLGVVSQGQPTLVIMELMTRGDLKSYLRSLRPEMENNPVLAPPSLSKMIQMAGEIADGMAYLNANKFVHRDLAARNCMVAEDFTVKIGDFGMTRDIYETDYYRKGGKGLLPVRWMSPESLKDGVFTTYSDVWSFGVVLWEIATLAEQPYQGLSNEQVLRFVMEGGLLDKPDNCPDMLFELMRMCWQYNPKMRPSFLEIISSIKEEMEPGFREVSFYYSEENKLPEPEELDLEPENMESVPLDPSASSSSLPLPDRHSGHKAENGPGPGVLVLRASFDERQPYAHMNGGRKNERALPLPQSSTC
Chain of Insulin receptor (Homo sapiens) (P06213 28-758 limits assumed): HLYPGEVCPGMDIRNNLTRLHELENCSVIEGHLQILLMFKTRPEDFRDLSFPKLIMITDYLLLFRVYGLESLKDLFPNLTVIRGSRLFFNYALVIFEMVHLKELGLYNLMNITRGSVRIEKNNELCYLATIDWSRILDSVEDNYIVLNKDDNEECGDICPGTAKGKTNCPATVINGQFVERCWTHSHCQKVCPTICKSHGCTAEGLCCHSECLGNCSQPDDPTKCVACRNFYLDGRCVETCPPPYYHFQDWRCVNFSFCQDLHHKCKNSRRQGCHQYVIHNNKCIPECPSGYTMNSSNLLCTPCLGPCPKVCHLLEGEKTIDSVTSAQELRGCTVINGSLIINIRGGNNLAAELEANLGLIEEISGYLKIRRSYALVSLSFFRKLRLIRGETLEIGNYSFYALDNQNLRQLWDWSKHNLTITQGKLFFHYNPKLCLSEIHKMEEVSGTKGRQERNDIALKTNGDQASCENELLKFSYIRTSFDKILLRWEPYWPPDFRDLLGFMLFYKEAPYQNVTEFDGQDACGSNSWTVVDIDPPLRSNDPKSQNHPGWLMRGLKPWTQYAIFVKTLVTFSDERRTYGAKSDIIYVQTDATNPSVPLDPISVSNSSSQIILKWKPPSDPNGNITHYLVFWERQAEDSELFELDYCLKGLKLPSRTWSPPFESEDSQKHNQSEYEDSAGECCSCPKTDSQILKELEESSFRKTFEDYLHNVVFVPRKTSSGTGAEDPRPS
Chain of Insulin receptor (Homo sapiens) (P06213 763-1382 limits assumed): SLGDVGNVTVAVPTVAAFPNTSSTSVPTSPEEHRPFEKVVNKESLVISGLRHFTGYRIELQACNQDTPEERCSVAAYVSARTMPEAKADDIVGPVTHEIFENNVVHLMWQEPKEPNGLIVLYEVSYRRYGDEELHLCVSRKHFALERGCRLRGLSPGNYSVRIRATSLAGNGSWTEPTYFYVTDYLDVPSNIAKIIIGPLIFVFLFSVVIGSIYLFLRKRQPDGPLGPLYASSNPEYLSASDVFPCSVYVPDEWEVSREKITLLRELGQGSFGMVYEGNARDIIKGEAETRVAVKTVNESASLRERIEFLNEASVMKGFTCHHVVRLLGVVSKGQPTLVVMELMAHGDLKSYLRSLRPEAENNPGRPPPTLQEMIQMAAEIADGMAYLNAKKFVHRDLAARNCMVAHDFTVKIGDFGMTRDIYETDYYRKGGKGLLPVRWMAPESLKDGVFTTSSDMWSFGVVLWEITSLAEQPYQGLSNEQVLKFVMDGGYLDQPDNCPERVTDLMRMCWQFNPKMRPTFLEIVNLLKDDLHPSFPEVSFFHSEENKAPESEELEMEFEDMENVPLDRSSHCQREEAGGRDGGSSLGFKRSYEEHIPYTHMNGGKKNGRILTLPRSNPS

The residual activity is the signal under treatment as a percentage of the control signal. In the case of `Cn1cnc2cc3c(Nc4cccc(Br)c4)ncnc3cc21`, the residual activity in [1] came out at 63%; in test [2] it was 86%; in test [3] it was 85%; in test [4], 109%; in [5], 90%; in [6], 92%. Further, the residual activity in test [7] turned out to be 104%; in test [8], 95%; in test [9] it was 94%; in [10], 102%.
